Results published in the supplement of paper PMC9135407.
Several values for one entry are separate records, joined by “and”; a condition that tells them apart may be missing. Identical values can stand only once. Counter-ions that a name gives are not always drawn. Screen size: about 5,800 compounds; about 620 (11%) showed activity. The full list was thinned out, with actives kept by preference. A number with no mark means an inactive call.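 The calls were made as follows: active = score above a cut-off or among the top three wells of a plate; in these data no inactive exceeds 0.85.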

System: primary human hepatic stellate cells (donor 1)
Experiment: scaled lipid accumulation score (0 = DMSO-like, 1 = nortriptyline-like); higher = stronger HSC inactivation (lipid re-accumulation), active = hit call of the paper
Conditions: 48 h
[1] = library stock concentration: 3.33 mM
[2] = library stock concentration: 10 mM
[3] = library stock concentration: 1 mM
[4] = library stock concentration: 80 uM
[5] = library stock concentration: 400 uM
[6] = library stock concentration: 2 mM

COC(=O)CC(NC(=O)C(C)NC(=O)C(NC(=O)OCc1ccccc1)C(C)C)C(=O)CF (configuration not stated)
scaled lipid accumulation score [1]: ≤ 0
scaled lipid accumulation score [2]: 0.101

Cc1cc(C)c(S(=O)(=O)Nc2ccccc2C(F)(F)F)c(C)c1
scaled lipid accumulation score [2]: 0.002

CC/C=C\C/C=C\C/C=C\C/C=C\C/C=C\CCCC(=O)O [Eicosapentaenoic acid (20:5 n-3)]
scaled lipid accumulation score [3]: 0.009

CC/C=C\C/C=C\C/C=C\C/C=C\C/C=C\CCCC(=O)O [Eicosapentaenoic Acid]
scaled lipid accumulation score [3]: 0.001

CCCC[C@H](CCC(=O)O)NC(=O)CCCCCCc1ccccc1
scaled lipid accumulation score [3]: ≤ 0

CCCCCCCCCCCCCCCC(=O)OCC(COP(=O)(O)O)OC(=O)CCCCCCCCCCCCCCC (configuration not stated) [Dipalmitoylphosphatidic acid]
scaled lipid accumulation score [3]: ≤ -0.021

CC1(C)CCC(c2ccc(Cl)cc2)=C(CN2CCN(c3ccc(C(=O)NS(=O)(=O)c4ccc(N[C@H](CCN5CCOCC5)CSc5ccccc5)c(S(=O)(=O)C(F)(F)F)c4)cc3)CC2)C1 [ABT-263 (Navitoclax)]
scaled lipid accumulation score [1]: 0.024
scaled lipid accumulation score [2]: 0.048

Cc1cnc(Nc2ccc(F)cc2Cl)nc1-c1c[nH]c(C(=O)N[C@H](CO)c2cccc(Cl)c2)c1
scaled lipid accumulation score [4]: ≤ -0.001
scaled lipid accumulation score [5]: ≤ -0.001
scaled lipid accumulation score [6]: ≤ -0.001
scaled lipid accumulation score [2]: ≤ -0.001

CC(C)c1cc(-c2n[nH]c(=O)n2-c2ccc3c(ccn3C)c2)c(O)cc1O [Ganetespib] [listing 1 of 2 here]
scaled lipid accumulation score [4]: 0.602
scaled lipid accumulation score [5]: 0.802

CC(C)c1cc(-c2n[nH]c(=O)n2-c2ccc3c(ccn3C)c2)c(O)cc1O [Ganetespib (STA-9090)]
scaled lipid accumulation score [1]: 0.691
scaled lipid accumulation score [2]: 0.649

Cc1cc(NC(=O)Nc2ccc3c(ccn3C)c2)sn1
scaled lipid accumulation score [2]: 0.129

CC(C)c1cc(-c2n[nH]c(=O)n2-c2ccc3c(ccn3C)c2)c(O)cc1O [Ganetespib] [listing 2 of 2 here]
scaled lipid accumulation score [6]: 0.915 (active)
scaled lipid accumulation score [2]: 0.885 (active)

CCCCCCCCCCCCCCP(=O)(O)O [Tetradecyl Phosphonate]
scaled lipid accumulation score [3]: ≤ 0

CN(C)C(=O)[C@H](O)[C@H](Cc1ccccc1)NC(=O)c1cc2cc(Cl)ccc2[nH]1
scaled lipid accumulation score [1]: 0.007
scaled lipid accumulation score [2]: ≤ 0 and 0.127

C[C@@H]1CN(CCCn2c3ccccc3c3ccccc32)C[C@H](C)N1.Cl.Cl [Rimcazole dihydrochloride]
scaled lipid accumulation score [2]: 1.34 (active)

Cc1ccc2c(=O)c3ccccc3n(CCCN)c2c1C
scaled lipid accumulation score [2]: 0.501

COc1ccccc1C1(O)CCN(CCCn2c3ccccc3c3ccccc32)CC1 [NNC 05-2090 hydrochloride]
scaled lipid accumulation score [2]: 0.491

O=c1[nH]c2ccccc2n1CCCN1CCN(C(c2ccccc2)c2ccccc2)CC1 [Oxatomide]
scaled lipid accumulation score (library stock concentration: 4.7 mM): 0.191

CCCCCCCCNC(=O)Cc1c(C)n(C(=O)c2ccc(Cl)cc2)c2ccc(OC)cc12 [Indomethacin N-octyl amide]
scaled lipid accumulation score [3]: ≤ 0

O=C(O)/C=C/CCCCCCCCC(=O)O [Traumatic Acid]
scaled lipid accumulation score [3]: ≤ 0

O=C1Nc2ccc(I)cc2C1=Cc1cc(Br)c(O)c(Br)c1
scaled lipid accumulation score [1]: ≤ 0
scaled lipid accumulation score [2]: 0.083

CCCCCCCC(=O)CC[C@@H]1[C@@H](C/C=C\CCCC(=O)O)[C@@H](O)C[C@H]1O [Unoprostone]
scaled lipid accumulation score [3]: ≤ 0

O=C(O)CCC/C=C\C[C@@H]1[C@@H](/C=C/C(=O)COc2cccc(C(F)(F)F)c2)[C@H](O)C[C@@H]1O [15-keto Fluprostenol]
scaled lipid accumulation score [3]: ≤ 0

COc1ccc(-n2nc(C(N)=O)c3c2C(=O)N(c2ccc(N4CCCCC4=O)cc2)CC3)cc1 [Apixaban]
scaled lipid accumulation score [1]: ≤ 0
scaled lipid accumulation score [2]: ≤ 0

O=c1onc2cnc3ccccc3n12
scaled lipid accumulation score [2]: 1.01 (active)

CC(C)CCC[C@@H](C)[C@H]1CC[C@H]2[C@@H]3CC(=O)[C@@]4(O)C[C@@H](O)CC[C@]4(C)[C@H]3CC[C@]12C [5.alpha.-hydroxy-6-keto Cholesterol]
scaled lipid accumulation score [3]: ≤ 0

O=c1c(-c2ccccc2)c1-c1ccccc1 [diphenylcyclopropenone]
scaled lipid accumulation score [2]: 1.25 (active)

O=C(O)c1ccccc1 [Benzoic acid]
scaled lipid accumulation score (library stock concentration: 16.4 mM): ≤ 0

O=C(O)c1ccccc1 [Benzoic Acid]
scaled lipid accumulation score [1]: ≤ 0
scaled lipid accumulation score [2]: 0.005

O=c1c2ccccc2oc2ccccc12 [Xanthone]
scaled lipid accumulation score [1]: ≤ 0
scaled lipid accumulation score [2]: ≤ 0

Cc1ccccc1N1CCN(S(=O)(=O)C[C@]23CC[C@H](C[C@@H]2NC(=O)[C@@H](N)CCS(C)(=O)=O)C3(C)C)CC1 [L-368,899 hydrochloride]
scaled lipid accumulation score [2]: 0.107

O=P(O)(O)OC1[C@H](OP(=O)(O)O)[C@H](O)C(O)[C@H](O)[C@H]1OP(=O)(O)O (stereo partly drawn) [D-myo-Inositol-1,2,6-triphosphate (sodium salt)]
scaled lipid accumulation score [3]: 0.004

CCNC(=O)C1=C(c2ccc(OC)cc2)C(=C2C=C(Cl)C(O)=CC2=O)NN1
scaled lipid accumulation score [2]: 0.897 (active)

CCNC(=O)c1[nH]nc(-c2cc(Cl)c(O)cc2O)c1-c1ccc(OC)cc1
scaled lipid accumulation score [1]: 0.6

N=C(N)SCCC[C@H](N)C(=O)O [Thioarginine (hydrobromide)]
scaled lipid accumulation score [3]: ≤ 0

NCC(O)CC(=O)O (configuration not stated) [Aminohydroxybutyric acid]
scaled lipid accumulation score [2]: 0.017

CN1CCN(c2ccc(OC(F)(F)F)c(Nc3ncc4c(n3)-c3c(c(C(N)=O)nn3CCO)CC4)c2)CC1 [listing 1 of 2 here]
scaled lipid accumulation score [4]: ≤ 0
scaled lipid accumulation score [5]: ≤ 0
scaled lipid accumulation score [6]: 0.15
scaled lipid accumulation score [1]: ≤ -0.009
scaled lipid accumulation score [2]: 0.668

CNC(=O)c1nn(C)c2c1C(C)(C)Cc1cnc(Nc3ccc(N4CCN(C)CC4)cc3)nc1-2
scaled lipid accumulation score [1]: 0.148
scaled lipid accumulation score [2]: ≤ 0

CN1CCN(c2ccc(OC(F)(F)F)c(Nc3ncc4c(n3)-c3c(c(C(N)=O)nn3CCO)CC4)c2)CC1 [listing 2 of 2 here]
scaled lipid accumulation score [2]: 0.879 (active)

COc1cc(Br)c(S(=O)(=O)Nc2ccc(Cl)c(O[C@@H]3CCN(C)C3)c2)cc1OC
scaled lipid accumulation score [2]: 0.116

COc1cc2c(cc1OC)[C@@H]1C(=O)c3ccc4c(c3O[C@@H]1CO2)C=CC(C)(C)O4 [Deguelin(-)]
scaled lipid accumulation score [2]: ≤ 0

CCCCCCCCCCCCC/C=C/[C@@H](O)[C@H](CO)NC(=O)CCCCCCC [C8 Ceramide]
scaled lipid accumulation score [3]: ≤ -0.021

CCCCCCCCCCCCC/C=C/[C@@H](O)[C@H](CO)NC(=O)CCCCCCC [C-8 Ceramide]
scaled lipid accumulation score [3]: ≤ 0

CCOC(=O)[C@@H](C)Oc1cccc2c(=O)n(CC(=O)Nc3ccc4c(c3)OCCO4)ccc12
scaled lipid accumulation score [2]: 0.249

O=C(NCCCNc1nc(Nc2cccc(CN3CCOCC3)c2)ncc1C1CC1)C1CCC1
scaled lipid accumulation score [4]: ≤ 0
scaled lipid accumulation score [5]: 0.064
scaled lipid accumulation score [6]: 0.072
scaled lipid accumulation score [2]: 0.406

CN(C)CCCNC(=O)[C@@H]1C[C@H](CN2CCOCC2)CN(Cc2ccc3ccccc3c2)C1
scaled lipid accumulation score [2]: 0.993 (active)

COc1ccccc1OCC(O)COC(N)=O (configuration not stated) [Methocarbamol]
scaled lipid accumulation score: ≤ 0
scaled lipid accumulation score [1]: ≤ 0
scaled lipid accumulation score (library stock concentration: 8.3 mM): ≤ -0.001
scaled lipid accumulation score [2]: ≤ 0

CC(C)(C)NCC(O)COc1cccc2[nH]c(=O)[nH]c12 (configuration not stated)
scaled lipid accumulation score [2]: ≤ -0.047

CC(C)NC[C@H](O)COc1cccc2[nH]ccc12 [(S)-(-)-Pindolol]
scaled lipid accumulation score [2]: 0.001

CC(C)NCC(O)COc1cccc2[nH]ccc12 (configuration not stated)
scaled lipid accumulation score [2]: ≤ 0

COc1ccccc1OCCNCC(O)COc1cccc2[nH]c3ccccc3c12 (configuration not stated) [Carvedilol] [listing 1 of 5 here]
scaled lipid accumulation score [2]: 1.18 (active)

CC(C)NC[C@H](O)COc1cccc2[nH]ccc12 [S(-)-Pindolol]
scaled lipid accumulation score [2]: ≤ -0.07

COc1ccccc1OCCNCC(O)COc1cccc2[nH]c3ccccc3c12 (configuration not stated) [Carvedilol tartrate]
scaled lipid accumulation score [2]: 0.276

COc1ccccc1OCCNCC(O)COc1cccc2[nH]c3ccccc3c12 (configuration not stated) [Carvedilol] [listing 2 of 5 here]
scaled lipid accumulation score [2]: 0.936 (active)

CC(C)NCC(O)COc1cccc2[nH]ccc12 (configuration not stated) [Pindolol]
scaled lipid accumulation score: ≤ 0
scaled lipid accumulation score (library stock concentration: 8.1 mM): ≤ -0.006 and 0.131
scaled lipid accumulation score [2]: ≤ 0 and ≤ -0.055 and 0.071

COc1ccccc1OCC(O)CO (configuration not stated) [Guaifenesin]
scaled lipid accumulation score: ≤ 0
scaled lipid accumulation score [1]: ≤ 0
scaled lipid accumulation score [2]: 0.084 and ≤ 0

COc1ccccc1OCCNCC(O)COc1cccc2[nH]c3ccccc3c12 (configuration not stated) [Carvedilol] [listing 3 of 5 here]
scaled lipid accumulation score [2]: 1.57 (active)

COc1ccccc1OCCNCC(O)COc1cccc2[nH]c3ccccc3c12 (configuration not stated) [Carvedilol] [listing 4 of 5 here]
scaled lipid accumulation score [1]: ≤ 0
scaled lipid accumulation score (library stock concentration: 4.9 mM): 0.302 and 0.4

COc1ccccc1OCCNCC(O)COc1cccc2[nH]c3ccccc3c12 (configuration not stated) [Carvedilol] [listing 5 of 5 here]
scaled lipid accumulation score [2]: 1.1 (active)

C[C@](N)(Cc1ccc(O)cc1)C(=O)O [L-alpha-Methyl-p-tyrosine]
scaled lipid accumulation score [2]: 0.166

CC(C)(C)NS(=O)(=O)c1cncc(-c2cc(F)c3nc(N)nn3c2)c1
scaled lipid accumulation score [1]: ≤ 0
scaled lipid accumulation score [2]: ≤ -0.001

O=C(Cc1ccccc1)NO [Phenylacetohydroxamic acid]
scaled lipid accumulation score [2]: ≤ 0

CCCC(=O)O[C@]1(C(=O)COC(C)=O)CC[C@H]2[C@@H]3C[C@H](F)C4=CC(=O)C=C[C@]4(C)[C@@]3(F)[C@@H](O)C[C@@]21C [Difluprednate]
scaled lipid accumulation score [1]: ≤ 0
scaled lipid accumulation score [2]: ≤ -0.001

O=NN(CCCl)C(=O)NCCCl [Carmustine]
scaled lipid accumulation score (library stock concentration: 9.3 mM): ≤ 0
scaled lipid accumulation score [2]: ≤ 0

C[N+](C)(C)CCO.[Br-] [Choline bromide]
scaled lipid accumulation score [2]: ≤ 0
